Reference: PubChem BioAssay (NCATS)
Several values for one entry are separate records, joined by “and”; a condition that tells them apart may be missing. Identical values can stand only once. Results filed as inconclusive are left out. Activity calls are given as the source filed them. Unless noted, calls come from the whole dose curve; as a rule, active = well fitted curve in the direction sought with a large enough effect; inconclusive = small, poorly fitted or top-dose-only effect, or another doubt; inactive = no such curve, though single readings can be large; an effect the other way counts as inactive or inconclusive.

Experiments:
[1] = Stat Signaling Pathway (AID 446; active = well fitted curve in either direction with a large enough effect, not every such curve was filed as active;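 note: ME-180 cervical cancer cells given 40 pM IL-6 alongside compound; SIE-controlled beta-lactamase reporter measured as 460/530 nm FRET emission ratio; % is set by controls: 0 for no effect and ±100 for the full control effect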); settings: ME-180 (cervical carcinoma) SIE beta-lactamase reporter, IL-6 stimulated, 5 h
How it was run: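 Emission at 460 and 530 nm (excitation 405 nm) reports SIE-controlled beta-lactamase in ME-180 cells. Cells received compound with 40 pM IL-6 for 5 hrs at 37 C; data scaled between 300 pM IL-6 and 125 nM JAK-inhibitor controls.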

[2] = molecular target: Glucocorticoid receptor (Homo sapiens) (UniProt P04150); assay: GR-GFP Redistribution (AID 450;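 active = compounds whose dose series gives a full or clear partial fitted curve of increased nuclear translocation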; note: potency is the fitted concentration of half-maximal effect); settings: U2OS GR-GFP nuclear translocation, laser cytometry, 2 h
[3] = molecular target: Glucocorticoid receptor (Homo sapiens) (UniProt P04150); assay: GR-EFC Redistribution (AID 451; calls by dose curve; note: potency is the fitted concentration of half-maximal effect); settings: CHO-K1 GR-EFC translocation, beta-gal luminescence, 2 h
How it was run: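 CHO-K1 cells stably expressing nuclear-localized β-gal enzyme acceptor and GR fused C-terminally to the enzyme donor fragment; ligand-driven nuclear translocation restores β-gal by complementation. Compounds titrated up to 46 uM final, 2 h at 37 °C; luminescence read.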

[4] = molecular target: Mitogen-activated protein kinase 10 (Mus musculus) (UniProt Q61831); assay: JNK3 AlphaScreen Assay (AID 530; active = well fitted curve in either direction with a large enough effect, not every such curve was filed as active;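 note: kinase came from lysate of stimulated human HepG2 cells; signal reports phosphorylation of biotinylated GST-cJun 1-79 at Ser73 with 10 µM ATP; % is set by controls: 0 for no effect and ±100 for the full control effect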); settings: JNK3 lysate, c-Jun phosphorylation; series mostly up to 57.1 µM
How it was run: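 Biotinylated GST-cJun(1-79) served as substrate for JNK3 in HepG2 lysates stimulated with IL-1beta and TNF-alpha. ATP was 10 uM final, pH 7.6. Ser73 phosphorylation was quantified by AlphaScreen (680 nm excitation).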

[5] = Cell Viability - NIH 3T3 (AID 541); settings: NIH 3T3 cell viability, qHTS; activity change, negative = cytotoxicity: at 92.2 µM (top of the series);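 note: cells exposed to compound for 40 hours; nearly all actives have a fitted effect of over 25% in size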; note: potency is the fitted concentration of half-maximal effect;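 for activity change, negative = cytotoxicity: plate controls were DMSO alone for no effect and tamoxifen positive control for full effect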
How it was run: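 In this cytotoxicity screen, acute toxicity is scored as an ATP drop measured by CellTiter-Glo in NIH 3T3 fibroblasts following a 40 hr, 37 °C incubation with compound.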

[6] = Cell Viability - SH-SY5Y (AID 544); settings: SH-SY5Y neuroblastoma cell viability; viability change, negative = cytotoxic: at 92.2 µM (top of the series);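 note: cells exposed to compound for 40 hours; nearly all actives have a fitted effect of over 55% in size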; note: potency is the fitted concentration of half-maximal effect;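 for viability change, negative = cytotoxic: 0% = DMSO alone and -100% = 100 µM tamoxifen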
How it was run: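 Quantitative HTS in SH-SY5Y neuroblastoma cells, 40 hr treatment at 37 °C, ATP content by luciferase luminescence; AC50 from Hill fits.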

[7] = Cell Viability - Renal Proximal Tubule (AID 545); settings: renal proximal tubule cells viability; at 91.7 µM (top of the series) unless noted;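 note: cells exposed to compound for 40 hours; 0% = DMSO only and -100% = 100 µM tamoxifen; nearly all actives have a fitted effect of over 40% in size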
How it was run: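 Primary rat renal proximal tubule cells (1000/well) were treated with compounds for 40 hr at 37 °C in complete medium. Intracellular ATP was measured by CellTiter-Glo luminescence, and AC50 values came from Hill-equation fits of concentration-response data.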

[8] = Cell Viability - N2a (AID 540); settings: N2a mouse neuroblastoma cell viability; at 92.2 µM (top of the series);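 note: cells exposed to compound for 40 h at 37 °C; plate controls were DMSO alone for no effect and tamoxifen control for full effect; nearly all actives have a fitted effect of over 45% in size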
How it was run: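 In this qHTS cytotoxicity screen, ATP-dependent luciferase luminescence reports viable N2a cells after a 40 hr compound exposure in complete culture medium. Potencies are AC50 values from standard Hill equation fits.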

[9] = Cell Viability - H-4-II-E (AID 543); settings: H-4-II-E rat hepatoma viability; series mostly up to 92.2 µM;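 note: cells exposed to compound for 40 hours; nearly all actives have a fitted effect of over 35% in size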; note: potency is the fitted concentration of half-maximal effect
How it was run: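 AC50 from Hill-modelled qHTS concentration-response curves. H-4-II-E rat hepatoma cells in complete medium, 40 hr exposure at 37 °C, viability by CellTiter-Glo ATP luminescence.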

[10] = Cell Viability - HUV-EC-C (AID 542); settings: HUV-EC-C endothelial cell viability, qHTS; series mostly up to 92.2 µM;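 note: cells exposed to compound for 40 hours; % is set by controls: 0 for no effect and ±100 for the full control effect; nearly all actives have a fitted effect of over 35% in size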
How it was run: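 Concentration-dependent ATP loss in HUV-EC-C cells is the measure. Exposure lasts 40 hr at 37 °C; luminescence follows CellTiter-Glo addition, and Hill fits give AC50.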

Glucocorticoid receptor (Homo sapiens), sequence (P04150 whole entry, looked up, the tested form may be a part): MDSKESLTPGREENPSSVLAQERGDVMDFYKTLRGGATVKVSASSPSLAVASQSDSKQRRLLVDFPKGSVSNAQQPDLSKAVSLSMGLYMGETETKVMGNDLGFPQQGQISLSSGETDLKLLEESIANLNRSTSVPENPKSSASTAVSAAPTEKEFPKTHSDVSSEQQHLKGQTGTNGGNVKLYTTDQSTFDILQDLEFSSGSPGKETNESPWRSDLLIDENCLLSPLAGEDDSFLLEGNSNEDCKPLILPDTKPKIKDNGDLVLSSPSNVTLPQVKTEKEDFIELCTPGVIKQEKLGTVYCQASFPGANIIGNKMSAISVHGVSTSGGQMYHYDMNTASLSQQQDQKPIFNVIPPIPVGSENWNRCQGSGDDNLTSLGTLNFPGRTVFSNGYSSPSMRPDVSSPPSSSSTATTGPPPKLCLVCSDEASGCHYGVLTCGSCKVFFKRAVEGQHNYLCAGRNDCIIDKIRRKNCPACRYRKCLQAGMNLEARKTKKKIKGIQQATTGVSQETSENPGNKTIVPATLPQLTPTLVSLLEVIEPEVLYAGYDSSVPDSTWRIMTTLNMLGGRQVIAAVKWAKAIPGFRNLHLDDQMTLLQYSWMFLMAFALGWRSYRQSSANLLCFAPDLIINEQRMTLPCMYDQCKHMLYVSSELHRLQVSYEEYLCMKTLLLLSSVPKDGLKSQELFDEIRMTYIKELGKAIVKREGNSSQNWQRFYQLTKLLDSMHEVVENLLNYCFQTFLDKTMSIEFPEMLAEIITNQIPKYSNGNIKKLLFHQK

CCN(CC)C(=O)N[C@@H]1C=C2c3cccc4[nH]cc(c34)C[C@@H]2N(C)C1
inactive: activity, negative = inhibition ([1]; at 38 µM (top of the series)) 4.62% | Potency [2] > 46 µM | Potency [3] > 46 µM | outcome [4]

C#CCN(C)[C@H](C)Cc1ccccc1
inactive: Potency [2] > 46 µM | Potency [3] > 46 µM | outcome [4]

C[C@]12C/C(=C/O)C(=O)C[C@@H]1CC[C@@H]1[C@@H]2CC[C@@]2(C)[C@H]1CC[C@]2(C)O
active: activity change, negative = cytotoxicity [5] -114% | viability change, negative = cytotoxic [6] -95.9% | activity change, negative = cytotoxicity [7] -89.1%
inactive: outcome [4]

Nc1ccncc1
inactive: activity, negative = inhibition ([1]; at 38 µM (top of the series)) 18.2% | outcome [4]

Oc1cccc2cccnc12
active: activity change, negative = cytotoxicity [8] -89.1% | Potency [5] 12.6 µM and 10 µM | Potency [9] 39.8 µM | Potency [6] 3.98 µM
inactive: activity, negative = inhibition ([1]; at 7.69 µM (top of the series)) -1.23% | outcome [4] | activity change, negative = cytotoxicity [7] -13.9% and -16.1%

C=C(C)[C@H]1Cc2c(ccc3c2O[C@@H]2COc4cc(OC)c(OC)cc4[C@@H]2C3=O)O1
inactive: Potency [2] > 46 µM | Potency [3] > 46 µM

CN(C)CCN(C)CCc1ccc(Cl)c(Cl)c1
inactive: Potency [2] > 46 µM | Potency [3] > 46 µM | outcome [4]

N[C@@H]1C[C@H]1c1ccccc1
inactive: activity, negative = inhibition ([1]; at 38 µM (top of the series)) 20.3% | outcome [4]

CCOP(=S)(OCC)Oc1cc(C)nc(C(C)C)n1
inactive: outcome [4] | activity change, negative = cytotoxicity [8] -3.66% | activity change, negative = cytotoxicity [5] -10% | outcome [10] | Potency [9] | viability change, negative = cytotoxic [6] -9.46% | activity change, negative = cytotoxicity [7] -3.55%

NN=C(N)N
inactive: activity, negative = inhibition ([1]; at 38 µM (top of the series)) 13% and 15.8% | outcome [4]

N[C@@H](Cc1ccc(N(CCCl)CCCl)cc1)C(=O)O
active: activity change, negative = cytotoxicity [8] -94.8% | activity change, negative = cytotoxicity [5] -113% | Potency [9] 50.1 µM | Potency [6] 0.251 µM | activity change, negative = cytotoxicity [7] -104%
inactive: outcome [4]

NCC(O)c1ccc(O)cc1 (centres undefined)
inactive: outcome [4] | activity change, negative = cytotoxicity [8] -14.9% | activity change, negative = cytotoxicity [5] -28.6% | outcome [10] | Potency [9] | viability change, negative = cytotoxic [6] -12.1% | activity change, negative = cytotoxicity [7] -6.15%
